# Assay results as given in PubChem BioAssay (NCI).
# This is part of a sample that, as a whole, favours compounds with a hit. Of some 83,000 tested, about 20% had one in any assay.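 For each line, cells grew in 96-well plates with the test compound present at a single concentration for 48 hours.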 Values without a mark were called inactive. Calls of active or inactive are those of the source. How the source made its calls: active means growth percent below 10; inactive means the rest.
# What was measured:
# Assay in all cases: NCI-60 one-dose screen, 48 h (100 = growth as untreated, 0 = no growth, -100 = all killed)
# Conditions in all cases: 10 µM unless noted
# SR leukemia = tested on: SR leukemia
# RPMI-8226 leukemia = tested on: RPMI-8226 leukemia
# OVCAR-8 ovarian = tested on: OVCAR-8 ovarian
# OVCAR-5 ovarian = tested on: OVCAR-5 ovarian
# OVCAR-4 ovarian = tested on: OVCAR-4 ovarian
# SK-OV-3 ovarian = tested on: SK-OV-3 ovarian
# IGROV1 ovarian = tested on: IGROV1 ovarian
# OVCAR-3 ovarian = tested on: OVCAR-3 ovarian
# HS 578T breast = tested on: HS 578T breast
# NCI/ADR-RES ovarian = tested on: NCI/ADR-RES ovarian
Structure (SMILES),growth (SR leukemia),growth (RPMI-8226 leukemia),growth (OVCAR-8 ovarian) [%],growth (OVCAR-5 ovarian) [%],growth (OVCAR-4 ovarian),growth (SK-OV-3 ovarian) [%],growth (IGROV1 ovarian) [%],growth (OVCAR-3 ovarian) [%],growth (HS 578T breast) [%],growth (NCI/ADR-RES ovarian) [%]
COc1cc2c(=O)n(C3CCCCCC3)c3c4cc[nH]c4ncc3c2cc1OC,16.3%,66.4%,83.4,76.2,93.4%,82.3,57.3,89.1,42.4,89.1
CCCCC(CC)OC(=O)C(Br)CC (stereo not given),94.3%,113%,101,106,90.6%,114,105,104,101,98.7
Cc1nc2c3c(ncn2n1)Oc1c(c(=O)[nH]c2ccccc12)C3c1ccc(Cl)cc1 (stereo not given),100%,86.2%,97.3,101,97%,116,89.3,99.2,99.7,94.7
CN(C)CCCC(C#N)c1ccccc1 (stereo not given),96.2%,108%,112,117,113%,107,132,117,121,108
C=C(C)[C@@H]1CC[C@]2(C(=O)N3CCNCC3)CC[C@]3(C)[C@H](CC[C@@H]4[C@@]5(C)C/C(=C/c6ccncc6)C(=O)C(C)(C)[C@@H]5CC[C@]43C)[C@@H]12,106%,98.2%,98.2,105,98.9%,107,103,116,98.4,109
COc1cc(C2NN=C3c4ccccc4CCC32)cc(OC)c1OC (stereo not given),61.1%,5.35% (active),70.3,95.8,71.1%,69,26.1,71.2,71.4,79.4
Fc1ccc(-c2nc(-c3nc4ncccc4[nH]3)cc3c2[nH]c2ccccc23)cc1F,76%,45.7%,66.6,93.5,60.2%,111,62.3,82,96,61.4
CCOC(=O)c1ccc(NC(=O)N2CC(C)OC(C)C2)cc1 (stereo not given),98.7%,63.1%,101,94,96.8%,99.5,73.6,109,101,100
CCN(CC)CCCC(C)Nc1c2ccc(Cl)cc2nc2cc(OC)c(OC)cc12 (stereo not given),-14.2% (active),-33% (active),14.1,50.9,-30.7% (active),40.5,24.3,34.4,44.2,28.8
COc1ccc(-c2nc(N3CCCC3=O)sc2Br)cc1OC,88.9%,109%,103,99.2,98.2%,115,113,111,100,104
